From PubChem BioAssay AID1645883 (National Center for Advancing Translational Sciences (NCATS), 2021)
Where “and” joins values, the source holds several entries; their conditions need not be identical. Identical values can stand only once. Among all 16,000 compounds or so, about 160 (1%) were called active. Not shown: some 8% with an inconclusive outcome. The sample holds actives, similar compounds and a random draw of the others, so the mix is not that of the screen. Unmarked numbers belong to inactive results. Calls follow the shape of the dose curve; as a rule, active = well fitted activation curve with a large enough effect; inconclusive = small, poorly fitted or top-dose-only effect; inactive = no such curve, though single readings can be large or run the other way.

Biological target: Rap guanine nucleotide exchange factor 3 (Homo sapiens) (UniProt O95398)
Assay: Validation qHTS for agonist of cAMP-regulated guanine nucleotide exchange factor 3 (EPAC1); also: nearly all actives have a fitted effect of over 70% in size
Settings: EPAC1 Rap1b BODIPY-GDP exchange, fluorescence; max response: hits give high values, percent of cAMP control response
Excerpt: Assay Provider (PI): Xiaodong Cheng Ph.D.
The University of Texas Medical Branch, […], TX
In multi-cellular eukaryotic organisms, the effects of cAMP are transduced by two ubiquitously-expressed intracellular cAMP receptors, the classic protein kinase A/cAMP-dependent protein kinase (PKA/cAPK) and the more recently discovered exchange protein directly activated by cAMP/cAMP-regulated guanine nucleotide exchange factor (EPAC/cAMP-GEF). Both PKA and EPAC are ubiquitously expressed in all tissues, and an increase in intracellular cAMP levels will lead to the activation of both PKA and EPAC. Therefore, careful dissections of the individual role and relative contribution of EPAC and PKA within the overall cAMP signaling in various model systems are critical for further elucidating the mechanism of cAMP signaling. To date no EPAC-specific antagonists and agonist, as well as isoform-specific agonists have been reported, and developing EPAC-specific pharmacological probes to determine the physiological functions that EPAC play in the overall cAMP-mediated signaling remains a major challenge within the research field. Furthermore, identified regulators of EPAC may lead to new mechanism-based therapeutic strategies specifically targeting the EPAC / cAMP-signaling components as EPAC has been implicated to play important roles in major human pathological conditions such as diabetes, heart disease, and cancer.
This qHTS will be used to screen the Molecular Libraries Small Molecule Repository (MLSMR) as a concentration-titration series using the NCGC unique quantitative screening (qHTS) platform to find activators for EPAC1. In addition, this assay will also be used as a counterscreen for the EPAC2 qHTS. This fluorescent based assay is developed and validated for EPAC1 that measures exchange using EPAC effector Rap1 complex with BODIPY-GDP, a GDP analog with a tethered fluorophores. Activators are identified by monitoring the change in fluorescence signal as the exchanged free BODIPY-GDP has a reduced fluorescence compared to Rap1-bound BODIPY-GDP. Increase in signal (activation) is the desired outcome for the EPAC1 agonist while no activity in this assay is desired for the EPAC2 agonist counterscreen.
[1] de Rooij, J., Zwartkruis, F. J., Verheijen, M. H., Cool, R. H., Nijman, S. M., Wittinghofer, A., and Bos, J.L. (1998) Nature 396, 474-477.
Briefly, three uL of reagents (100 nM EPAC1, 250 nM RAP1B-BODIPY-GDP, 50 uM GDP) were dispensed into a 1536-well Greiner black solid-bottom medium binding assay plate. Controls and test compounds (23 nL) were transferred to the plate via a Kalypsys pin tool equipped with a 1536-pin array. The plates were centrifuged at 1,000 rpm for 15 seconds followed by 5 minute incubation at room temperature. The assay plates were read at 5 minute intervals for 30 minutes in the ViewLux plate reader using 480nm excitation and 540nm emission filters. The results were normalized to the agonist positive control of 6.5 mM cAMP.
% is scaled to controls: 0 for no effect and ±100 for the full control effect; potency is read from the fitted curve at half-maximal effect.

Chain of Rap guanine nucleotide exchange factor 3 (Homo sapiens) (O95398 whole entry, looked up): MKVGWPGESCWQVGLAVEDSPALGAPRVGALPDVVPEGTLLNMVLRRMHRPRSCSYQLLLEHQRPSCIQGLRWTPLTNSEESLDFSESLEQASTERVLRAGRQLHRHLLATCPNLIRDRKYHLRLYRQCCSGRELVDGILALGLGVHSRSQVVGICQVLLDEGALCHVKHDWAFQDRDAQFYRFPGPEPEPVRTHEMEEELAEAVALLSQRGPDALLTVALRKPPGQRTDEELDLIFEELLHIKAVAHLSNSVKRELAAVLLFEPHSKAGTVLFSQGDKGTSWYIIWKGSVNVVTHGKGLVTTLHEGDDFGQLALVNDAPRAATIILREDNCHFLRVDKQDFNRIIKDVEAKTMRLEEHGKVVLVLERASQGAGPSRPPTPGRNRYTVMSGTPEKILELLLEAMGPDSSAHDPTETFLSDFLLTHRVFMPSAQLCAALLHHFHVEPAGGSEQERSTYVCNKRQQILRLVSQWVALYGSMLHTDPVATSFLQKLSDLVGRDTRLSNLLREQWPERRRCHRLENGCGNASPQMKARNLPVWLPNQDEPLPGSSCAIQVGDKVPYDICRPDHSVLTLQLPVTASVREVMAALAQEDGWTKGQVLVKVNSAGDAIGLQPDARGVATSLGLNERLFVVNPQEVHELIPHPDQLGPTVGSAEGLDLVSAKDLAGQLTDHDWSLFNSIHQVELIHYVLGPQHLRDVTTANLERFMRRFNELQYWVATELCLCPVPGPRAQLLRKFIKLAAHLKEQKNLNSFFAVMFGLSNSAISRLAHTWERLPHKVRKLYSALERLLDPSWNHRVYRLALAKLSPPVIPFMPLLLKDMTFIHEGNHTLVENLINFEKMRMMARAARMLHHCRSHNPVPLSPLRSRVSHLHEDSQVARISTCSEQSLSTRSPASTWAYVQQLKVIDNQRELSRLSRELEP

Structure (SMILES) | max response | Potency
CC(N)=NCc1cccc(CN)c1 | 8.83% and -11.8% | 
O=C(c1cc2ccccc2o1)N1CCN(Cc2ccccc2)CC1 | -2.2% | 
Cc1cnc(CNc2ncncc2-c2ccccc2Cl)cn1 | 13% | 
O=C(O)/C(=C/c1c(C(=O)O)[nH]c2cc(Cl)cc(Cl)c12)c1ccccc1 | -0.525% | 
COc1cc(=O)n2c(c1C(=O)N(C)Cc1nonc1C)CCN(C(=O)c1ccc(C)cc1C)CC2 | -17.4% | 
CC(C)(C)NCC(O)COc1cccc2[nH]c(=O)[nH]c12 (stereo not drawn) | -8.93% and -6.11% | 
CC(=O)Nc1ccc(SC[C@H](Cc2ccccc2)N2CC[C@@H](C)CCC2=O)cc1 | -7.47% | 
CCNCCCNCCCNCCCNCC | -1.46% | 
CC(=O)c1ccc(F)c(-c2cc(C)cc3c2OC(CNC(=O)Cc2c[nH]c4ccccc24)C3)c1 (stereo not drawn) | 24.4% | 
C=O | -10.7% | 
Cc1cccc(C)c1NC(=O)NC1=CCCN1C | -23.6% | 
CS(=O)(=O)N1CCC2(CC1)CN(Cc1ccccc1)C2 | -14.5% | 
Clc1ccccc1-c1cc(NCCN2CCOCC2)ncn1 | -6.13% | 
COc1ccc2[nH]cc(CCNc3cc(-c4ccccc4CN(C)C)ncn3)c2c1 | -42% | 
CNc1nc(-c2ccccc2OC)nc2ccccc12 | 24.4% | 
Cc1[nH]c2c(C(=O)NCC3Cc4cccc(-c5cccnc5)c4O3)cccc2c1C (stereo not drawn) | 19.3% | 
CCS(=O)(=O)Nc1cc(C(=O)N2C[C@@H](C)O[C@@H](C)C2)c2c(c1)nc(-c1ccccc1)n2C | 19.2% | 
COC1[C@H](OC(N)=O)C(O)[C@H](Oc2ccc3c(O)c(NC(=O)c4ccc(O)c(CC=C(C)C)c4)c(=O)oc3c2C)OC1(C)C (stereo partly drawn) | 12.3% | 
CC(C)NC(=O)N1CC[C@@]2(CCCN(C(=O)c3cccc(F)c3)C2)C1 | 17.8% | 
O=c1c(CCc2ccccc2)nc2cncnc2n1C1CC1 | 26% | 
COc1ccccc1-c1nc(N2CCN(C)CC2)c2ccccc2n1 | -31.8% | 
CC(=O)N1CCC2(CC1)CCN(c1ccncc1)CC2 | -44.5% | 

Structure (SMILES) | max response | Potency
COc1ccc(CNc2ncncc2-c2ccccc2OC)c(OC)c1 | -21.3% | 
c1ccc2c(Nc3ccncc3)nc(-c3ccc4c(c3)OCO4)nc2c1 | 10.9% | 
Cc1ccc(/C(=C/CN2CCCC2)c2ccccn2)cc1 | -20.9% | 
O=C(c1ccco1)N1CCC[C@@]2(CCN(c3ccccc3)C2)C1 | -31.3% | 
COc1ccc(CNc2ncnc3ccc(-c4cccnc4)cc23)c(OC)c1 | -62.5% | 
Cc1c(C(=O)NCC2CCCN(C)C2)cnn1-c1nccc(-c2ccco2)n1 (stereo not drawn) | -6.37% | 
CS(=O)(=O)N1CCC[C@@]2(CCN(c3ccncc3)C2)C1 | -34% | 
CC(O)(COc1ccccc1)c1ccc2c(c1)CN(Cc1cn[nH]c1-c1ccc(F)cc1)CCO2 (stereo not drawn) | 6.27% | 
COc1ccc(C)cc1N1C(=O)[C@@H]2C[C@H]1CN2Cc1cccc(OC)c1O | -2.66% | 
COc1cc(=O)n2c(c1C(=O)NC(C)c1ccco1)CCN(C(=O)c1cn3ccc(C)cc3n1)CC2 (stereo not drawn) | -8.43% | 
COc1ccc(C(=O)N2CCC3(CC2)CCN(c2ccccn2)CC3)cc1 | -52.8% | 
COc1cc(C)c(CN2CCc3nnc(C(C)NC(=O)c4cccnc4)n3CC2)cc1C (stereo not drawn) | 12.1% | 
Cn1c(=O)c(CCc2ccccc2)nc2cnc(Nc3ccccc3)nc21 | -11% | 
O=C(O)CCC(=O)O | -16.2% | 
Cc1cnc(C(=O)N2CCOc3ccc(CN4CCCC(C(=O)c5cccnc5)C4)cc3C2)[nH]1 (stereo not drawn) | -8.53% | 
O=C(O)CCc1cccnc1 | -31.6% | 
CC(C)NC(=O)N1CCCC2(CCN(C(=O)c3cccn3C)CC2)C1 | -48.1% | 
O=C(C[n+]1ccncc1)c1ccc2c(c1)CCCC2 | -14.9% | 
O=C(NCCN1CCOCC1)c1cnn(-c2nccc(-c3cccs3)n2)c1C1CC1 | -10.9% | 
O=C(CCN1Cc2ccccc2OC(c2ccccc2)C1)N[C@@H]1CS(=O)(=O)C[C@H]1O (stereo partly drawn) | 0.897% | 
CC1(C)[C@H](O[C@H]2O[C@H](C(=O)O)[C@@H](O)[C@H](O)[C@H]2O[C@@H]2O[C@H](C(=O)O)[C@@H](O)[C@H](O)[C@H]2O)CC[C@@]2(C)[C@H]1CC[C@]1(C)[C@H]2C(=O)C=C2[C@H]3C[C@@](C)(C(=O)O)CC[C@]3(C)CC[C@]21C | 5.45% | 
CCC1CN(CCNC(=O)c2ccsc2)Cc2cc(OC)ccc2O1 (stereo not drawn) | 4.39% | 

Structure (SMILES) | max response | Potency
Cc1cn(C2OC[C@@H](O)[C@@H]2CO)c(=O)[nH]c1=O (stereo partly drawn) | -10% | 
O=C(c1cc(C(F)(F)F)cc(C(F)(F)F)c1)N1CCC[C@@]2(CCN(c3ccccn3)C2)C1 | -122% | 
COc1ccccc1CNc1ncncc1-c1cccnc1 | -29.8% | 
CN(C)c1ccc(/C=C/c2c3ccccc3nc3ccccc23)cc1 | 23.9% | 
CN(Cc1cccc2ncccc12)C(=O)c1cnn(-c2nccc(-c3ccccc3F)n2)c1C1CC1 | -28.3% | 
COc1ccc(-c2nc3cnc(OC)nc3n(Cc3ccc(F)cc3)c2=O)cc1 | -45.5% | 
O=C(c1csnn1)N1CCC[C@@]2(CCN(c3cccc(-c4ccccc4)c3)C2)C1 | -63.8% | 
CCCCC[C@H]1CN(C2CCCCC2)C(=O)[C@@H]1CC(=O)NCc1ccc(OC)cc1 | -76.4% | 
N#CCCn1c(=O)c(-c2cc(F)cc(F)c2)nc2cnc(Oc3ccccc3)nc21 | 3.54% | 
C=C1C(=C/C=C2\CCC[C@]3(C)[C@@H]([C@H](C)CCCC(C)(C)O)CC[C@@H]23)C[C@@H](O)C[C@@H]1O | -16.6% | 
O=c1c(-c2ccc(F)c(F)c2)nc2cncnc2n1-c1ccccc1 | -25.2% | 
CN(C)c1ccc(/C=C/C=C/c2ccnc3ccccc23)cc1 |  | 112 µM (active)
Cc1cc[n+](C2CCCCC2)cc1 | -16.9% | 
CC(=O)OC[C@H]1O[C@@H](O[C@H]2[C@H](O)[C@@H](OC(=O)c3ccccc3C(=O)O)[C@H](O)O[C@@H]2COC(C)=O)[C@H](O)[C@@H](OC(=O)c2ccccc2C(=O)O)[C@@H]1O | -29.6% | 
O=c1c(-c2cc(F)cc(F)c2)nc2cnc(Oc3ccccc3)nc2n1C[C@H]1CCCO1 | -26.8% | 
CCCCCCCCCCCC(=O)O[C@H](CC(=O)O)C[N+](C)(C)C | -21.3% | 
COc1cc(=O)n2c(c1C(=O)N(C)Cc1nccs1)CCN(Cc1ccc(Cl)cc1)CC2 | -7.19% | 
Cc1noc(C)c1-c1nc(Nc2ccccc2)c2ccccc2n1 | -34.4% | 
CN1CCN2c3ccccc3Cc3ccccc3[C@@H]2C1 | -0.216% | 
N#C/C(=C\c1ccc(O)c(O)c1)C(N)=O | -9.7% and -17.1% | 
CC1=C(/C=C/C(C)=C/C=C/C(C)=C/C=C/C=C(C)/C=C/C=C(C)/C=C/C2=C(C)CCCC2(C)C)C(C)(C)CCC1 | -9% | 
O=C(c1csnn1)N1CCC2(CCN(Cc3nccs3)CC2)CC1 | -44.7% | 

Structure (SMILES) | max response | Potency
O=C(OCCN1CCOCC1)C1(c2ccccc2)CCCCC1 | 0.319% and -0.482% and -4.96% | 
O=C1C[C@H]2C=CCc3cccc(c32)CN1Cc1ccccc1 | -26.6% | 
O=C(c1cnccn1)N1CCC2(CCCN(Cc3ccccc3)C2)CC1 | -21.3% | 
COc1ccccc1-c1cc(NCc2cccs2)ncn1 | -0.282% | 
O=C(c1ccncc1)N1CCC2(CCN(Cc3cc(C(F)(F)F)cc(C(F)(F)F)c3)CC2)CC1 | -125% | 
COCCn1c(=O)c(-c2cccs2)nc2cnc(N3CCN(C)CC3)nc21 | 9.88% | 
COCCNc1ccnc(-c2cccc(NS(C)(=O)=O)c2)n1 | -9.71% | 
C#CCCCCCCCCCCCCCCCC(=O)O | -16.8% and -0.644% | 
COC(=O)N1CCC[C@@]2(CCN(C(=O)NC(C)C)C2)C1 | -60.9% | 
COC(C)C(C(=O)OCC1=CCN2CC[C@H](O)[C@@H]12)C(C)C (stereo partly drawn) | 5.22% | 
CC(=O)OCC(=O)[C@@]1(O)CCC2C3CCC4=CC(=O)CC[C@@]4(C)[C@]3(F)C(O)C[C@]21C (stereo partly drawn) | -5.21% | 
CCOC(=O)N1CCC(N2CCOc3ccc(CN4CCC(O)(c5cccnc5)CC4)cc3C2)CC1 | -5.78% | 
Nc1ccc2c3c(cccc13)C(=O)NC2=O |  | 7.08 µM (active)
CC(=O)Nc1ccccc1-c1nc(CNC(=O)c2ccc(Cl)cc2)c(C)o1 | -0.968% | 
Cn1cc(-c2nc3cncnc3n(-c3ccccc3)c2=O)c2ccccc21 | -219% | 
CN1CC[C@H](c2c(O)cc(O)c3c(=O)cc(-c4ccccc4Cl)oc23)[C@H](O)C1 | -89% | 
CN(C)c1ccc(CN2CCOc3ccc(CN4CCC(O)(c5cccnc5)CC4)cc3C2)cc1 | -6.57% | 
COC(=O)c1ccccc1C(=O)NCc1nc(N2CCCC2)c2cccc(C)c2n1 | -26.9% | 
O=C(O)CCCCCCCCc1cn(CN2C(=O)c3ccccc3C2=O)nn1 | 12.5% | 
Cc1nc2cc(NC(=O)[C@@H]3C[C@@H](Sc4ccccn4)CN3Cc3ccccc3C)ccc2s1 | 16.2% | 
Cc1csc(-c2coc3cc(O[C@@H]4O[C@H](CO)[C@@H](O)[C@@H](O)[C@H]4O)ccc3c2=O)n1 | -1.66% | 
Cc1nc2cnc(Nc3ccccc3)nc2n(Cc2ccc(F)cc2)c1=O | 15.4% | 
